Source: PubChem BioAssay AID1159580 (chemical genetic matrix, 2015)
“And” between values parts separate entries of the source, which are not always exact repeats. Equal values may be shown once. In all, about 5,500 compounds went through this assay and about 2,000 (36%) were called active. About 18% were inconclusive and are not listed. Rule as the data show it: active = normalized growth mostly below about 0.91 (no sharp cut-off); inconclusive = no clear call, values can overlap the other calls; inactive = mostly above about 0.92. Some of the results follow.

Assay: chemical genetic growth profiling, strain panel (AID 1159580);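 also: tested at 20 µM; growth read once vehicle control cultures reached saturation at 30 °C; 1 = growth at the plate median or of vehicle wells; lower values mean less growth of the strain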
Conditions: S. cerevisiae deletion strains, growth OD

Measured: normalized growth

CC(=O)O[C@H]1CC[C@@]2(C)C(C[C@@H](OC(C)=O)[C@]3(C)C2CC[C@@]2(C)[C@H](c4ccoc4)OC(=O)[C@H]4O[C@]423)C1(C)C (some centres not stated)
inactive: locus YAL013W, strain DEP1, hits give low values 0.993 | locus YAL021C, strain ccr4, hits give low values 1.01 | locus YAL026C, strain drs2, hits give low values 1 | locus YAL030W, strain snc1, hits give low values 0.99 | locus YBL061C, strain skt5, hits give low values 0.996 | locus YBR009C, strain hhf1, hits give low values 0.987 | locus YBR021W, strain FUR4, hits give low values 0.999 | locus YBR023C, strain chs3, hits give low values 0.997 | locus YBR171W, strain sec66, hits give low values 1 | locus YBR229C, strain ROT2, hits give low values 1 | locus YBR231C, strain swc5, hits give low values 1.01 | locus YBR279W, strain paf1, hits give low values 1 | locus YCL011C, strain gbp2, hits give low values 0.993 | locus YCL016C, strain dcc1, hits give low values 1 | locus YCL029C, strain bik1, hits give low values 1.01 | locus YCL061C, strain MRC1, hits give low values 1 | locus YCL069W, strain vba3, hits give low values 0.998 | locus YCR088W, strain abp1, hits give low values 0.995 | locus YDL005C, strain med2, hits give low values 0.996 | locus YDL035C, strain GPR1, hits give low values 0.998 | locus YDL040C, strain nat1, hits give low values 0.988 | locus YDL074C, strain BRE1, hits give low values 1.04 | locus YDL101C, strain DUN1, hits give low values 1.03 | locus YDL185W, strain tfp1, hits give low values 1.01 | locus YDL192W, strain arf1, hits give low values 0.992 | locus YDR001C, strain nth1, hits give low values 0.99 | locus YDR069C, strain doa4, hits give low values 0.991 | locus YDR101C, strain arx1, hits give low values 1.01 | locus YDR137W, strain rgp1, hits give low values 1.08 | locus YDR159W, strain sac3, hits give low values 0.983 | locus YDR162C, strain NBP2, hits give low values 1.02 | locus YDR195W, strain ref2 0.93 | locus YDR297W, strain sur2, hits give low values 0.999 | locus YDR318W, strain mcm21, hits give low values 1.01 | locus YDR334W, strain swr1, hits give low values 0.985 | locus YDR335W, strain msn5, hits give low values 0.999 | locus YDR388W, hits give low values 1.01 | locus YDR392W, strain spt3, hits give low values 0.914 | locus YDR502C, strain sam2, hits give low values 1.03 | locus YEL003W, strain gim4, hits give low values 0.991 | locus YEL037C, strain rad23, hits give low values 0.988 | locus YEL061C, strain CIN8 (second series), hits give low values 0.987 | locus YEL061C, strain CIN8, hits give low values 1.01 | locus YER015W, strain faa2, hits give low values 0.998 | locus YER016W, strain bim1, hits give low values 0.999 | locus YER110C, hits give low values 1.02 | locus YER111C, strain swi4, hits give low values 0.983 | locus YER155C, strain BEM2 (second series), hits give low values 0.988 | locus YER155C, strain BEM2, hits give low values 1 | locus YER167W, strain BCK2, hits give low values 0.993 | locus YFR010W, strain ubp6, hits give low values 0.992 | locus YGL078C, strain dbp3, hits give low values 1.02 | locus YGL086W, strain mad1, hits give low values 1.01 | locus YGL167C, strain pmr1, hits give low values 0.994 | locus YGL173C, strain kem1, hits give low values 1 | locus YGL227W, strain vid30, hits give low values 1 | locus YGL240W, strain doc1, hits give low values 0.978 | locus YGL248W, strain PDE1, hits give low values 1.02 | locus YGL253W, strain hxk2, hits give low values 1 | locus YGR078C, strain PAC10, hits give low values 1.02 | locus YGR135W, strain pre9, hits give low values 1.06 | locus YGR229C, strain SMI1, hits give low values 0.959 | locus YGR252W, strain gcn5, hits give low values 1.1 | locus YHR013C, strain ard1, hits give low values 0.981 | locus YHR027C, strain rpn1, hits give low values 0.998 | locus YHR030C, strain SLT2, hits give low values 1.05 | locus YHR079C, strain IRE1 (second series), hits give low values 1.02 | locus YHR079C, strain IRE1, hits give low values 1.04 | locus YHR094C, strain hxt1, hits give low values 1.01 | locus YHR129C, strain ARP1, hits give low values 1.01 | locus YHR142W, strain chs7, hits give low values 1.03 | locus YHR200W, strain rpn10, hits give low values 1.04 | locus YIL066C, strain RNR3, hits give low values 0.999 | locus YIL073C, strain SPO22, hits give low values 1.04 | locus YIL125W, strain kgd1, hits give low values 1.01 | locus YIR030C, strain dcg1, hits give low values 1 | locus YJL092W, strain hpr5, hits give low values 0.998 | locus YJL095W, strain BCK1 (second series), hits give low values 1 | locus YJL095W, strain BCK1, hits give low values 1.07 and 1.04 | locus YJL115W, strain asf1, hits give low values 0.997 | locus YJL129C, strain trk1, hits give low values 0.987 | locus YJL134W, strain LCB3, hits give low values 1.01 | locus YJL154C, strain vps35, hits give low values 1 | locus YJL164C, strain tpk1, hits give low values 0.995 | locus YJL166W, strain qcr8, hits give low values 1 | locus YJL168C, strain set2, hits give low values 1.01 | locus YJL187C, strain SWE1 (second series), hits give low values 1.04
